Source: PubChem BioAssay (NCI)
The panel holds about 83,000 compounds, 20% with a hit somewhere; the sample as a whole holds those more often.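 In brief: 96-well plates, 48 h treatment, single concentration, percent growth endpoint.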 Values without a mark were called inactive. Activity calls are given as the source filed them.

The compounds below were run on CAKI-1 renal (assay: NCI-60 one-dose screen, 48 h (100 = growth as untreated, 0 = no growth, -100 = all killed)). Settings: 10 µM unless noted.
Protocol: Growth inhibition of the CAKI-1 human tumor cell line is measured as a screen for anti-cancer activity. Cells are grown in 96 well plates and exposed to the test compound for 48 hours. Compounds are tested at a single concentration, which is 10^-5 M for most compounds. The reported endpoint is percent growth (GI% or GIPRCNT), where numbers from 0 - 100% represent growth inhibition, and numbers from -100% - 0 represent cell death. For example, a value of 40 represents 60% growth inhibition. A value of 0 means no net growth occurred over the course of the experiment. A value of -40 indicates 40% of cells at the beginning of the experiment died by the end of the experiment. A value of -100 means all cells are dead at the end of the experiment.
NCI-60 Human Tumor Cell Lines Screen was performed using the standard one-dose NCI protocol, which is described in more detail at https://dtp.cancer.gov/discovery_development/nci-60/default.htm.
Compounds with GIPRCNT values below 10 were considered active. Activity score was based on GIPRCNT using the following formula: […]
Score is 0 for GIPRCNT values of 100 or above, 50 for GIPRCNT values of 0, and 100 for GIPRCNT values of -100.
`CCCCOCc1cc(CN2CCN(C)CC2)c(O)c2ncccc12` showed a growth of 19.5%. In the case of `COc1ccc(-c2nsc3c2NC(=O)CC3c2ccsc2)cc1` (stereo not given), the growth is reported as 27.6%. `O=C1N=c2ccccc2=C1c1sc(=Nc2ccccc2)n(Nc2ccccc2)c1O` gave a growth of 37.2%. `COc1ccc2oc(=O)cc(Cn3cc(Cn4cnc5c4c(=O)n(C)c(=O)n5C)nn3)c2c1` gave a growth of 95.3%. `O=C(c1ccccc1)N(C(=S)NCCc1ccc(Cl)cc1)c1ccc(Cl)cc1` gave a growth of 42.1%. `O=Cc1c(OCc2cnnn2CC(=O)Nc2ccc(Br)cc2)ccc2ccccc12` gave a growth of 93.9%. Compound `COc1cc(/C=C/C(=O)c2ccc(Nc3nc(NCCO)nc(N4CCOCC4)n3)cc2)cc(OC)c1OC` has a growth of 23.6%. `O=C1/C=C/[C@@H](O)[C@@H]2C[C@@H](O)C[C@H]2/C=C/CCCCO1` gave a growth of 18.4%. For `Nc1ccc(-c2nn3c(CCC(=O)c4nc5ncccc5[nH]4)nnc3s2)c(O)c1`, the growth was 70.1%. Work on `N#C/C(=C\c1c(-c2ccccc2)[nH]c2ccccc12)S(=O)(=O)c1ccccc1` yielded a growth of 41.5%. With `O=C(Nc1ccccc1O)c1ccc(-c2ccc(Cl)cc2Cl)o1` the growth was 78.7%. `CN1CCN(Cc2ccc(C(=O)Nc3cncc(C#Cc4cnc(N)c5ccccc45)c3)cc2C(F)(F)F)CC1` was tested, and the growth was -91.4% (active). Compound `CC[C@H](C)[C@@H](C(=O)OC)n1cc(CNC(=O)[C@@H](Cc2ccccc2)NC(=O)OCc2ccccc2)nn1` has a growth of 83.4%. For `CCOC(=O)c1cc2c(n1Cc1cc(OC)cc(OC)c1)-c1oncc1CCC2`, the growth was 42.2%. `CCOc1ccc2c(c1)CN(Cc1ccc(Cl)cc1)CO2` was tested, and the growth was 54.2%. With `O=C(Nc1ccccc1O)c1ccc(Oc2cccc(C(=O)Nc3ccccc3O)c2)cc1` the growth was -0.0411% (active). `COc1cc(C2CC(c3ccc(Nc4nc(NCCO)nc(N5CCOCC5)n4)cc3)=NN2c2cc(Cl)cc(Cl)c2)cc(OC)c1OC` (stereo not given) gave a growth of 46.4%. `Cc1c(C(=O)OCCO)cc(-c2ccc(Cl)cc2)n1-c1ccc(Cl)cc1Cl` gave a growth of 63.6%. `CC1=C(C(=O)OCC2CCN(C(=O)OC(C)(C)C)CC2)[C@H](c2cccc(Br)c2)C2=C(CC(C)(C)CC2=O)N1` was tested, and the growth was 26.6%. `CC(C)C[C@H](C(=O)N[C@H](C(N)=O)C(C)C)N1CC=CCN(OCc2ccccc2)S1(=O)=O` showed a growth of 99.4% [2.5 µM]. In the case of `O=c1oc2ccc(Br)cc2c(=O)n1-c1ccc(I)cc1F`, the growth is reported as -8.71% (active). `O=C1Nc2ccccc2/C1=C/c1cccs1` showed a growth of 90.4%. With `CC(C)CCOc1ccc(-c2n[nH]c(C(F)(F)F)c2-c2cncc(C#N)c2)c(O)c1` the growth was 9.47% (active). `COC(=O)/C(CCC=C(C)C)=C1\[C@@H](OC(C)=O)C[C@@]2(C)[C@H]1C[C@@H](O)[C@H]1[C@@]3(C)CC[C@H](NCCO)[C@@H](C)[C@@H]3CC[C@@]12C` gave a growth of 91%. With `CNCCNc1nc2ccccc2c2c(=O)c3cccc(C)c3sc12` the growth was 17.9%. `COc1ccc(N)c(-c2cc3c(c4c2[nH]c2ccc(OC)cc24)CCCC3)c1` gave a growth of 67.1%. `COc1cc(-c2c3c(cn2S(=O)(=O)c2ccccc2)-c2nc(N)sc2CC3)cc(OC)c1OC` showed a growth of 34.2%. Compound `Cc1nn(-c2nc3ccccc3[nH]2)c2c1C(c1ccc(OCC(N)=O)cc1)CC(=O)N2` (stereo not given) has a growth of 89.5%. `COc1ccc(OC)c(/C=C/C(=O)c2c(C)nc3ccccc3c2/C=C/c2ccccc2)c1` showed a growth of 54.4%. Compound `CN1C(=O)N(C)C2Nn3c(s/c(=C4\C(=O)N(CCc5ccccc5)c5ccccc54)c3=O)=NC21` (stereo not given) has a growth of 49.2%. In the case of `COc1cc2nc(-c3cnc(N(C)C)nc3)nc(NC3CCN(Cc4ccccc4)CC3)c2cc1OC`, the growth is reported as -90.9% (active). Compound `COC(=O)c1c2c(c(C)[n+]([O-])c1C)C(=O)C(NCc1ccc(Br)cc1)=CC2=O` has a growth of 46.4%. With `CCOC(=O)C1=C(C)N=c2s/c(=C\c3ccccc3O)c(=O)n2C1c1ccc(OC)c2ccccc12` (stereo not given) the growth was -11.4% (active). Compound `CN1CCN(Cc2ccc(C(=O)Nc3cncc(C#Cc4cnc5cccnn45)c3)cc2C(F)(F)F)CC1` has a growth of 13.9%. Compound `CCN1C(=O)N(CC)C2C1NN=c1s/c(=C3\C(=O)N(C(C)C)c4ccccc43)c(=O)n12` (stereo not given) has a growth of 31.8%. `Cc1ccc(NCCNCC(O)CO)c2c(=O)c3ccccc3sc12` (stereo not given) gave a growth of 39.2%. Compound `O=C(CN1C=NC2C(N3CCOCC3)=NC=NC21)c1cccc2ccccc12` (stereo not given) has a growth of 73.1%. Work on `N[C@@H](CC/[N+]([O-])=N/O)C(=O)O` yielded a growth of 97.6%. `Cc1ccc(C(=O)c2oc3ccc4c(C)cc(=O)oc4c3c2C)cc1` gave a growth of 15.2%. For `CN(C)c1ccc(N=Cc2ccc(N3CCOCC3)cc2)cc1`, the growth was 86.6%.
